Measured values taken from PubChem BioAssay (EPA / NIEHS).
Records with an inconclusive call do not appear. Activity calls are given as the source filed them. Rule for the calls: active = hit-call score of the fitted dose curve at least 0.9, where 1 is the maximum; inconclusive = response in the unintended direction; inactive = score below 0.9.

Key:
[1] = molecular target: human Peroxisome Proliferator-activated Receptor alpha (PPARa), PPARA (gene 5465) (UniProt Q07869); assay: ATG_PPARa_TRANS: Attagene TRANS-FACTORIAL HepG2 Assay for human Peroxisome Proliferator-activated Receptor alpha (PPARa) (AID 2283001);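 for AC50: potency for gain of reporter signal over DMSO so agonist or activator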
Chain of human Peroxisome Proliferator-activated Receptor alpha (PPARa), PPARA (gene 5465) (Q07869 whole entry, looked up, the tested form may be a part): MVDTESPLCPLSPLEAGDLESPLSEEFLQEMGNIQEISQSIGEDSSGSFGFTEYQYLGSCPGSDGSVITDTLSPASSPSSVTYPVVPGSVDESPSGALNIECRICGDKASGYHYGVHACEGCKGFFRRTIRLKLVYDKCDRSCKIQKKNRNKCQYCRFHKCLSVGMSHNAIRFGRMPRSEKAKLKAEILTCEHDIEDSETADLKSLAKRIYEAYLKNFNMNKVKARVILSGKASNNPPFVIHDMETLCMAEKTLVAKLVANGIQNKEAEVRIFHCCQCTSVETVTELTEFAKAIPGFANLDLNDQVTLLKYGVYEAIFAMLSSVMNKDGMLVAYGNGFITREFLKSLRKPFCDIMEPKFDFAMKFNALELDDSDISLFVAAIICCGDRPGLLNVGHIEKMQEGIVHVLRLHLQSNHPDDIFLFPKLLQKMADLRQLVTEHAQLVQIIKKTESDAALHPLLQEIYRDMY
In short: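 Transfected HepG2 cells treated with test chemical for 24 h. RNA isolated, reverse-transcribed with oligo(dT), PCR-amplified, FAM-labelled and HpaI-digested. Fragments sized by capillary electrophoresis; gain-of-signal fit relative to DMSO.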

[2] = molecular target: human Peroxisome Proliferator-activated Receptor delta (PPARd), PPARD (gene 5467) (UniProt Q03181); assay: ATG_PPARd_TRANS: Attagene TRANS-FACTORIAL HepG2 Assay for human Peroxisome Proliferator-activated Receptor delta (PPARd) (AID 2283002)
Chain of human Peroxisome Proliferator-activated Receptor delta (PPARd), PPARD (gene 5467) (Q03181 whole entry, looked up): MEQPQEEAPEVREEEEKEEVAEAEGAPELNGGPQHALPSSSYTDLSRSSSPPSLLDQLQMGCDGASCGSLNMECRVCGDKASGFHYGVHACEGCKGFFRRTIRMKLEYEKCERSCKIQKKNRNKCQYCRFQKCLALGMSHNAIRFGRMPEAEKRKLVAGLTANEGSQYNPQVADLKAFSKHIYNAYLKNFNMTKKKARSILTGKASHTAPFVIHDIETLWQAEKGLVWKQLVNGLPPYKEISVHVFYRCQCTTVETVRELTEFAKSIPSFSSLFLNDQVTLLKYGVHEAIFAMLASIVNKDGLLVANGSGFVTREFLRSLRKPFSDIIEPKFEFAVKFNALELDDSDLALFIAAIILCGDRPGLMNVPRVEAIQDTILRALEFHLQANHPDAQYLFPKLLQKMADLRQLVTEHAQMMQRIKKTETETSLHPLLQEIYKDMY
In short: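 Cell-based TRANS reporter: HepG2, transient MRTU transfection, 24 h exposure. Readout = reporter mRNA (RT-PCR/CE, 6-FAM). Gain-of-signal fit vs DMSO control.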

[3] = molecular target: Peroxisome proliferator-activated receptor gamma (Homo sapiens) (UniProt P37231); assay: ATG_PPARg_TRANS: Attagene TRANS-FACTORIAL HepG2 Assay for human Peroxisome Proliferator-activated Receptor-gamma (PPARg) (AID 2283007)
Chain of Peroxisome proliferator-activated receptor gamma (Homo sapiens) (P37231 whole entry, looked up, the tested form may be a part): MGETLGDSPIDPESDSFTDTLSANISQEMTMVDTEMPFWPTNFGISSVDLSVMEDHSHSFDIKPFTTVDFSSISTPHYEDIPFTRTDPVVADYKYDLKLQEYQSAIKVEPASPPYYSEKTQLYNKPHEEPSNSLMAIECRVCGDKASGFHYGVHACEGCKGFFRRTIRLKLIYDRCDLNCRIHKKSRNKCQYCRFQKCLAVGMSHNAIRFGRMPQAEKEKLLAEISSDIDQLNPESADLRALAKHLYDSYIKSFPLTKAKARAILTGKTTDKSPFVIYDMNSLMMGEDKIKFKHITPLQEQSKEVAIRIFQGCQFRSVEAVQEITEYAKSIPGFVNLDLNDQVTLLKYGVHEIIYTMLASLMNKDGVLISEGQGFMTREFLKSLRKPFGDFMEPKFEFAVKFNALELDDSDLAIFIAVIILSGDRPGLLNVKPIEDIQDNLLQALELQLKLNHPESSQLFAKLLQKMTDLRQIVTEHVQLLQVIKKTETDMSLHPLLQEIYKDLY
In short: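 Transient transfection of HepG2 with GAL4-UAS-driven reporter units; chemical dosing 24 h; total RNA → oligo(dT) RT → PCR with reporter primers → 6-FAM primer extension → HpaI digest 2 h 37 C → capillary electrophoresis. Positive direction vs DMSO.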

[4] = molecular target: human RAR-related Orphan Receptor beta (RORb), RORB (gene 6096) (UniProt Q92753); assay: ATG_RORb_TRANS: Attagene TRANS-FACTORIAL HepG2 Assay for human RAR-related Orphan Receptor beta (RORb) (AID 2283010)
Chain of human RAR-related Orphan Receptor beta (RORb), RORB (gene 6096) (Q92753 whole entry, looked up, the tested form may be a part): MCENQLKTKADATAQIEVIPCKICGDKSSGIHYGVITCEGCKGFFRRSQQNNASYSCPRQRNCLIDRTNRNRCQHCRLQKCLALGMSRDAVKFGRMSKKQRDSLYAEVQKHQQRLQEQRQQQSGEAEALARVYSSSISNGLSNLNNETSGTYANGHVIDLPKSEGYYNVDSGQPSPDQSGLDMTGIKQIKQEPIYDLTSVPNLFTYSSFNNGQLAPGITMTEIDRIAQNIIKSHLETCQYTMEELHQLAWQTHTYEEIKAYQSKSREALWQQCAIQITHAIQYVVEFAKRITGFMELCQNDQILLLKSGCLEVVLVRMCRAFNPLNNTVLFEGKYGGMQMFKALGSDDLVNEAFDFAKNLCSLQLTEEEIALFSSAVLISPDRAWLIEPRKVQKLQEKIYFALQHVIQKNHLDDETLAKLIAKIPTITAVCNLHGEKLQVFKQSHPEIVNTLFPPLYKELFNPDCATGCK
In short: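 Multiplexed transcription-factor reporter assay: HepG2 cells transiently carrying NR-Gal4/GAL4-UAS constructs, 24 h treatment, mRNA quantified by RT-PCR plus capillary electrophoresis fluorescence; activity scored as induction over DMSO.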

[5] = molecular target: Retinoic acid receptor RXR-alpha (Homo sapiens) (UniProt P19793); assay: ATG_RXRa_TRANS: Attagene TRANS-FACTORIAL HepG2 Assay for human Retinoid X Receptor alpha (RXRa) (AID 2283012)
Chain of Retinoic acid receptor RXR-alpha (Homo sapiens) (P19793 whole entry, looked up, the tested form may be a part): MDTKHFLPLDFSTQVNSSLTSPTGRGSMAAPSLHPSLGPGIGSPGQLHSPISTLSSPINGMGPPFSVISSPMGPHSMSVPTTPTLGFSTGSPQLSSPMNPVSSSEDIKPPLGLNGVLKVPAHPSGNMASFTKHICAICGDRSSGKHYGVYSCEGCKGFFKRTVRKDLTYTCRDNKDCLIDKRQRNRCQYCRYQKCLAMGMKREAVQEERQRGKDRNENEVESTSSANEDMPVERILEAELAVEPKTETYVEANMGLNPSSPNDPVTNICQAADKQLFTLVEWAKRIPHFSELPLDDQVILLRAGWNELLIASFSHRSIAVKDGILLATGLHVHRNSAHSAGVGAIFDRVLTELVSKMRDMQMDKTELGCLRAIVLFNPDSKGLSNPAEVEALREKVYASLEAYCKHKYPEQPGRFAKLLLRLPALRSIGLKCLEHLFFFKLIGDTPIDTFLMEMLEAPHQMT
In short: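 Chimeric NR-GAL4 trans-activation in HepG2, 24 h treatment; reporter transcripts quantified by fluorescence on capillary electrophoresis, analysed for upward change from DMSO.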

[6] = molecular target: human Thyroid Receptor alpha (THRa1), THRA (gene 7067) (UniProt P10827); assay: ATG_THRa1_TRANS: Attagene TRANS-FACTORIAL HepG2 Assay for human Thyroid Receptor alpha (THRa1) (AID 2283014)
Chain of human Thyroid Receptor alpha (THRa1), THRA (gene 7067) (P10827 whole entry, looked up, the tested form may be a part): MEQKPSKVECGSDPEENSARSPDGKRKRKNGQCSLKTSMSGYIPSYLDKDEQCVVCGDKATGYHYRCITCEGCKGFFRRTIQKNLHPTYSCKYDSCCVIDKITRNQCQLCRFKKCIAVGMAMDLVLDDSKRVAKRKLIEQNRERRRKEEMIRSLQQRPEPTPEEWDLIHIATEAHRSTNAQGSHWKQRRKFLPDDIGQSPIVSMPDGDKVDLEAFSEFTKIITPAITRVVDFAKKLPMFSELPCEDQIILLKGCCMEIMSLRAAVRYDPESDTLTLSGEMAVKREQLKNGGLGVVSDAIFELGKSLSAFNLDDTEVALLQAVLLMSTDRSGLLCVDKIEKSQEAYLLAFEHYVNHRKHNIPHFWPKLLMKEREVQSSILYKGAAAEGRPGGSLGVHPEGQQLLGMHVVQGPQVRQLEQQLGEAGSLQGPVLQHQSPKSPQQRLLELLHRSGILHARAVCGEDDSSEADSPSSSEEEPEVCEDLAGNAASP
In short: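 Reporter transcript induction, read by capillary electrophoresis of 6-FAM-labelled RT-PCR products, reflects activity of a transfected THRa1-Gal4 fusion in HepG2 liver cells. Cells were dosed for 24 h; activity was fitted in the positive direction against DMSO.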

[7] = molecular target: Nuclear receptor subfamily 1 group I member 2 (Homo sapiens) (UniProt O75469); assay: ATG_PXR_TRANS: Attagene TRANS-FACTORIAL HepG2 Assay for human Pregnane X Receptor (PXR) (AID 2283008)
Chain of Nuclear receptor subfamily 1 group I member 2 (Homo sapiens) (O75469 whole entry, looked up, the tested form may be a part): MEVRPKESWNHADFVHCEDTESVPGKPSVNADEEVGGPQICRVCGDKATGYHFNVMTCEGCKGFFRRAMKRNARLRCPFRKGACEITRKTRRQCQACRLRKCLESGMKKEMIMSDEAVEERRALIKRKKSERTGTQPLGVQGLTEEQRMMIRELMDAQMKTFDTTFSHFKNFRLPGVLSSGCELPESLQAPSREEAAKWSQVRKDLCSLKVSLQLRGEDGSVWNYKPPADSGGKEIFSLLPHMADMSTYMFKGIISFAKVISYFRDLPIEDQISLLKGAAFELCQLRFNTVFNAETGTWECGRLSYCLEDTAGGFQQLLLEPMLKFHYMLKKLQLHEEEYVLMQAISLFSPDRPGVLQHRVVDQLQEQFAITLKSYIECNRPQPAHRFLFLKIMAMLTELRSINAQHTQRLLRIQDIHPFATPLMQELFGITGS
In short: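 Transient HepG2 transfectants carrying multiplexed reporter transcription units; PXR activity read through a Gal4 chimera. 24 h exposure. RT-PCR/CE fluorescence; upward curve fit referenced to DMSO.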

[8] = molecular target: human Retinoic Acid Receptor gamma (RARg), RARG (gene 5916) (UniProt P13631); assay: ATG_RARg_TRANS: Attagene TRANS-FACTORIAL HepG2 Assay for human Retinoic Acid Receptor gamma (RARg) (AID 2283009)
Chain of human Retinoic Acid Receptor gamma (RARg), RARG (gene 5916) (P13631 whole entry, looked up, the tested form may be a part): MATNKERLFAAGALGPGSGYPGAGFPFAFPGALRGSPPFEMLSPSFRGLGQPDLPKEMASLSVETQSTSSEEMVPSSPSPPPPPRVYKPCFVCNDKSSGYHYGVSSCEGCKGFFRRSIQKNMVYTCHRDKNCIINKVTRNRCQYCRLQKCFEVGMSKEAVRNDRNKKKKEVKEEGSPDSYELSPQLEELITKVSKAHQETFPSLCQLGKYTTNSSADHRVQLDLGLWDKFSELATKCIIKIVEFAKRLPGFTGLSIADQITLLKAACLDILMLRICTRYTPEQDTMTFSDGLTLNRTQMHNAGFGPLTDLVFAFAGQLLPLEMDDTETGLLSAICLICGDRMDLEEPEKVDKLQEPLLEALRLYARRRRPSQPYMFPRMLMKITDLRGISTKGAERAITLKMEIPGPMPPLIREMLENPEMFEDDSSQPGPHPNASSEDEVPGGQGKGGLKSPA
In short: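 Gain-of-signal relative to DMSO is reported from fluorescent capillary electrophoresis of RT-PCR reporter products. These came from HepG2 cells expressing transfected RARg-GAL4 chimeras with UAS reporters, harvested 24 h after dosing.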

[9] = molecular target: human Retinoid X Receptor beta (RXRb), RXRB (gene 6257) (UniProt P28702); assay: ATG_RXRb_TRANS: Attagene TRANS-FACTORIAL HepG2 Assay for human Retinoid X Receptor beta (RXRb) (AID 2283013)
Chain of human Retinoid X Receptor beta (RXRb), RXRB (gene 6257) (P28702 whole entry, looked up, the tested form may be a part): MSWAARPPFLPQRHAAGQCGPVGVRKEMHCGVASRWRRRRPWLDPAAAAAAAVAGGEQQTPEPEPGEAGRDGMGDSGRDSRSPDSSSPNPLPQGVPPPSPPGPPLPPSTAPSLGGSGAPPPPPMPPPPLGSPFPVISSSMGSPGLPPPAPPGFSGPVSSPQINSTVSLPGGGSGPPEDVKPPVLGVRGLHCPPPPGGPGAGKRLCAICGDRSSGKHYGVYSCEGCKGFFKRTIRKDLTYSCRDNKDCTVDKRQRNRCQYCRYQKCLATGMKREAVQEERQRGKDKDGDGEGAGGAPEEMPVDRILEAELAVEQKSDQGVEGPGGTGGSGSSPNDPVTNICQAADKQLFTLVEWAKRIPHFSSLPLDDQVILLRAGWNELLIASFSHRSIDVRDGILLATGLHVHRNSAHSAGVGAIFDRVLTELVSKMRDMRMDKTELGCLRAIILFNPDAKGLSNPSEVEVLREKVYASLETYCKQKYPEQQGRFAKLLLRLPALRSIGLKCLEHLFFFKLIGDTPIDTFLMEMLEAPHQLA
In short: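 After a 24 h incubation with test chemical, transfected HepG2 cells carrying NR-Gal4 fusions and GAL4-UAS reporter transcription units yield RNA whose reporter cDNA is FAM-labelled, HpaI-cut and sized by capillary electrophoresis; increases over DMSO are scored.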

[10] = molecular target: human Retinoic Acid Receptor beta (RARb), RARB (gene 5915) (UniProt P10826); assay: ATG_RARb_TRANS: Attagene TRANS-FACTORIAL HepG2 Assay for human Retinoic Acid Receptor beta (AID 2283004)
In short: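 Transient transfection of HepG2 with multiple reporter units → chemical dosing, 24 h → total RNA isolation → RT with oligo(dT) → reporter-specific PCR, 6-FAM primer extension, HpaI digest → capillary electrophoresis. Positive direction vs DMSO control.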

[11] = molecular target: Retinoic acid receptor alpha (Homo sapiens) (UniProt P10276); assay: ATG_RARa_TRANS: Attagene TRANS-FACTORIAL HepG2 Assay for human Retinoic Acid Receptor alpha (RARa) (AID 2283005)
Chain of Retinoic acid receptor alpha (Homo sapiens) (P10276 whole entry, looked up, the tested form may be a part): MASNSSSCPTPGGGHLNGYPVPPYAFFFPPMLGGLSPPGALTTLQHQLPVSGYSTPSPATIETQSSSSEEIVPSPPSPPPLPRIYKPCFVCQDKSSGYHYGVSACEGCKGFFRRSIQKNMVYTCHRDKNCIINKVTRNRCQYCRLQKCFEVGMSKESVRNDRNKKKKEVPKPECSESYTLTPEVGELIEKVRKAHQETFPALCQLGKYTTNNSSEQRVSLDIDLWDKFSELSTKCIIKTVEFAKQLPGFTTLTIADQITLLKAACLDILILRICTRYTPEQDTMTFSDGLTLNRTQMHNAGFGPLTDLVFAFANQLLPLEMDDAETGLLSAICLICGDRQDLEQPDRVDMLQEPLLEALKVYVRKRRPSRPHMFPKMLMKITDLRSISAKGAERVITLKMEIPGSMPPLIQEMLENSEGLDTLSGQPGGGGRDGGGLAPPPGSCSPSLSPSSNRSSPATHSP
In short: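 Reporter transcripts, measured by RT-PCR with fluorescent labeling and capillary electrophoresis after 24 h dosing, reflect activity of an exogenous human RARa–GAL4 fusion in transiently transfected HepG2. Fitted for increase relative to DMSO.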

[12] = molecular target: human RAR-related Orphan Receptor gamma (RORg), RORC (gene 6097) (UniProt P51449); assay: ATG_RORg_TRANS: Attagene TRANS-FACTORIAL HepG2 Assay for human RAR-related Orphan Receptor gamma (RORg) (AID 2283011)
In short: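 First, HepG2 liver cells were transfected with GAL4-UAS-driven reporter constructs and the RORg-Gal4 fusion. Next, they were treated with chemical for 24 h. Finally, reporter mRNA was quantified by RT-PCR and capillary electrophoresis, with upward activity fitted against DMSO.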

Measured: AC50

CCC(=O)c1ccccc1
inactive: [1] | [2] | [3] | [4] | [5] | [6]

O=C(c1ccccc1)C(Cl)Cl
inactive: [1] | [3] | [7] | [8] | [4] | [5] | [9] | [6]

COc1cc2c(cc1OC)[C@@]13CCN4CC5=CCO[C@H]6CC(=O)N2[C@H]1[C@H]6[C@H]5C[C@H]43
inactive: [1] | [3] | [7] | [6]

Cc1ccc(N)cc1Cl
inactive: [1] | [3] | [7] | [5] | [6]

O=C(NCO)NCO
inactive: [1] | [5]

O=C1C(Cl)=C(Cl)C(=O)c2ccccc21
inactive: [1] | [10] | [11] | [7] | [8] | [4] | [5] | [9]

CCCCCCCCSC(=O)Oc1cc(Cl)nnc1-c1ccccc1
inactive: [1] | [2] | [7] | [5] | [9]
active: [3] 24.3 µM

COP(=O)(OC)OC
inactive: [1] | [7] | [4] | [6]

CC1CN1P(=O)(N1CC1C)N1CC1C (configuration not stated)
inactive: [1] | [3] | [7] | [5] | [9] | [6]

C[C@H]1CCCC(=O)CCC/C=C/c2cc(O)cc(O)c2C(=O)O1
inactive: [1] | [2] | [3] | [6]
active: [7] 0.407 µM | [9] 9.82 µM

CC(=[OH+])/C=C(/C)[O-].CC(=[OH+])/C=C(/C)[O-].CC(=[OH+])/C=C(/C)[O-].[Fe]
inactive: [1] | [3] | [6]

COc1ccc(C=O)cc1
inactive: [1] | [2] | [4] | [5]

CNC(=O)O/N=C/C(C)(C)S(C)=O (configuration not stated)
inactive: [1] | [10] | [7] | [5] | [9] | [6]

O=C(Cl)c1ccc(Cl)cc1
inactive: [1] | [11] | [3] | [5] | [6]

O=CC=O
inactive: [1] | [2] | [3] | [4] | [5] | [6]

C=CC#N
inactive: [1] | [6]

O=C(CCl)CCl
inactive: [1] | [7] | [4] | [5] | [9] | [6]

CC(=O)C=C(C)C
inactive: [1] | [10] | [7] | [8] | [4] | [5] | [9]

C=CCc1ccc(OC)cc1
inactive: [1] | [12] | [5] | [9] | [6]

Clc1nc(Cl)nc(Cl)n1
inactive: [1] | [2] | [5] | [6]

C1CCC(NC2CCCCC2)CC1
inactive: [1] | [10] | [11] | [3] | [7] | [8] | [5] | [9] | [6]

CCc1ccccc1C
inactive: [1] | [2] | [3] | [7] | [5] | [9] | [6]

N#CN=C(N)N
inactive: [1] | [2] | [7] | [5]

Clc1ccc(COC(Cn2ccnc2)c2ccc(Cl)cc2Cl)cc1 (configuration not stated)
active: [1] 0.0853 µM | [3] 4.84 µM | [7] 0.44 µM | [9] 0.103 µM
inactive: [2] | [5]

CCc1ccccc1N
inactive: [1] | [3] | [7] | [4] | [12]

CN(CCCC(=O)c1cccnc1)N=O
inactive: [1] | [2] | [7] | [4] | [5] | [9] | [6]

CC1(C)CCC(Cc2ccc(Cl)cc2)C1(O)Cn1cncn1 (configuration not stated)
inactive: [1] | [2] | [5] | [6]
active: [7] 1.84 µM

CC(=[OH+])/C=C(/C)[O-].CC(=[OH+])/C=C(/C)[O-].CC(=[OH+])/C=C(/C)[O-].[Al]
inactive: [1] | [3] | [7] | [4] | [5] | [9] | [6]

O=C/C=C/c1ccccc1
active: [3] 28.7 µM | [7] 12.1 µM
inactive: [1] | [10] | [4] | [5] | [9]

C[C@]12CC[C@H](O)CC1=CC[C@@H]1[C@@H]2CC[C@]2(C)C(=O)CC[C@@H]12
inactive: [1] | [10] | [11] | [3] | [8] | [5] | [9]
active: [7] 27.5 µM

Nc1cccc(Cl)c1
inactive: [1] | [4] | [9] | [6]

Nc1ccc(Cl)cc1C(=O)c1ccccc1
inactive: [1] | [2] | [5] | [6]
active: [3] 25.8 µM | [7] 10.5 µM | [9] 21.9 µM

C[C@H]1O[C@@H](O[C@H]2[C@@H](O)C[C@H](O[C@H]3[C@@H](O)C[C@H](O[C@H]4CC[C@@]5(C)[C@H](CC[C@@H]6[C@@H]5CC[C@]5(C)[C@@H](C7=CC(=O)OC7)CC[C@]65O)C4)O[C@@H]3C)O[C@@H]2C)C[C@H](O)[C@@H]1O
active: [1] 0.0564 µM
inactive: [2] | [3] | [4] | [5] | [6]

COc1ccc(C=O)cc1OC
inactive: [1] | [3] | [4] | [5] | [6]

Cl/C=C\C[N+]12CN3CN(CN(C3)C1)C2
inactive: [3] | [4] | [5]

CNC
inactive: [2] | [4] | [9]

O=P(O)(O)CN(CP(=O)(O)O)CP(=O)(O)O
inactive: [2] | [11] | [7] | [8] | [4] | [5] | [9] | [6]

ClC1=C(Cl)[C@]2(Cl)[C@@H]3[C@@H](Cl)[C@@H](Cl)C[C@@H]3[C@@]1(Cl)C2(Cl)Cl
inactive: [11] | [3] | [9]
